Test results reported in PubChem BioAssay (EPA / NIEHS).
Inconclusive results are not listed. Active and inactive are the calls of the source. Rule for the calls, unless noted: active = hit-call score of the fitted dose curve at least 0.9, where 1 is the maximum; inactive = score below 0.9.

Columns and labels:
[1] = read-out: Interleukin-1 alpha (IL1a), IL1A (gene 3552); test: BSK_BE3C_IL1a: BioMAP Diversity Plus: BE3C Assay for Interleukin-1 alpha (IL1a) Biomarker Activity (AID 2283016); settings: primary human bronchial epithelial cells; actives raise or lower the signal
In short: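 ELISA read-out of IL-1a from human lung bronchial epithelial primary cells, 24 h post-dose. Gain or loss of signal fitted relative to DMSO negative control.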

[2] = read-out: Monocyte Chemoattractant Protein-1 (MCP1), CCL2 (gene 6347); test: BSK_3C_MCP1: BioMAP Diversity Plus: 3C Assay for Monocyte Chemoattractant Protein-1 (MCP1) Biomarker Activity (AID 2283017); settings: primary human endothelial cells (HUVEC); actives raise or lower the signal
In short: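 Primary human umbilical vein endothelial cells (3C system) were exposed to test chemical for 24 h, after which MCP-1 was quantified by ELISA. Activity was fitted bidirectionally against DMSO as negative control and baseline.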

[3] = read-out: Monocyte Chemoattractant Protein-1 (MCP1), CCL2 (gene 6347); test: BSK_4H_MCP1: BioMAP Diversity Plus: 4H Assay for Monocyte Chemoattractant Protein-1 (MCP1) Biomarker Activity (AID 2283018); settings: primary human endothelial cells (HUVEC); actives raise or lower the signal
In short: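 HUVEC primary cells, 24 h post-dose, MCP-1 by ELISA. Gain or loss of signal fitted bidirectionally vs DMSO baseline. Cytotoxicity: SRB stain (0.1% after 10% TCA fixation), read 560 nm, parallel cultures.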

[4] = read-out: Human Leukocyte Antigen - DR isotype (HLADR), HLA-DRA (gene 3122); test: BSK_3C_HLADR: BioMAP Diversity Plus: 3C Assay for Human Leukocyte Antigen - DR isotype (HLADR) Biomarker Activity (AID 2283019); settings: primary human endothelial cells (HUVEC); actives raise or lower the signal
In short: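 Primary human umbilical vein endothelial cells (3C system) were dosed with compound and cell-surface HLA-DR was quantified by ELISA at 24 h. Activity was fitted bidirectionally against DMSO as negative control and baseline.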

[5] = read-out: Interleukin-8 (IL8), CXCL8 (gene 3576); test: BSK_3C_IL8: BioMAP Diversity Plus: 3C Assay for Interleukin-8 (IL8) Biomarker Activity (AID 2283020); settings: primary human endothelial cells (HUVEC); actives raise or lower the signal
In short: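 HUVEC, 3C stimulation; 24 h compound exposure; IL-8 read by ELISA; gain or loss of signal fitted relative to DMSO control.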

[6] = read-out: Monokine induced gamma interferon (MIG), CXCL9 (gene 4283); test: BSK_3C_MIG: BioMAP Diversity Plus: 3C Assay for Monokine induced gamma interferon (MIG) Biomarker Activity (AID 2283021); settings: primary human endothelial cells (HUVEC); actives raise or lower the signal
In short: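 HUVEC, 3C system; 24 h chemical exposure; MIG by ELISA; bidirectional fit vs DMSO baseline.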

[7] = molecular target: human Vitamin D Receptor (VDR), VDR (gene 7421) (UniProt P11473); test: ATG_VDR_TRANS: Attagene TRANS-FACTORIAL HepG2 Assay for human Vitamin D Receptor (VDR) (AID 2283022; active = hit-call score of the fitted dose curve at least 0.9, where 1 is the maximum)
In short: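 HepG2 cells were transiently transfected with multiple GAL4-UAS reporter units, so signal reflects exogenous chimeric receptor-Gal4 activity. After 24 h compound exposure, reporter mRNA was measured by RT-PCR, fluorescent labelling and capillary electrophoresis, fitted for gain of signal versus DMSO.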

[8] = BSK_3C_SRB: Viability Assessment in the BioMAP Diversity Plus: 3C Assay (AID 2283023); settings: primary human endothelial cells (HUVEC);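 note: fitted both ways against DMSO so a hit may be signal rise or drop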
In short: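 Primary human umbilical vein endothelial cells in the 3C system were read 24 h after compound dosing. Total protein was stained with 0.1% sulforhodamine B after 10% TCA fixation and read at 560 nm, with bidirectional fitting against DMSO as baseline.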

[9] = BSK_3C_Vis: BioMAP Diversity Plus: 3C Assay for Morphology Visualization (AID 2283025); settings: primary human endothelial cells (HUVEC);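 note: fitted both ways so gain or loss versus DMSO counts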;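 for AC50: light microscopy image of cell morphology used as background control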
In short: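 HUVEC, 3C system; light microscopy of morphology at 24 h post-dose. Bidirectional fit vs DMSO baseline. Secondary readout, background-control function.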

[10] = read-out: Pselectin, SELP (gene 6403); test: BSK_4H_Pselectin: BioMAP Diversity Plus: 4H Assay for Pselectin Biomarker Activity (AID 2283026); settings: primary human endothelial cells (HUVEC); actives raise or lower the signal
In short: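 HUVEC, 24 h chemical exposure; P-selectin read by ELISA. Bidirectional curve fit vs DMSO baseline; gain or loss of signal scored.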

[11] = BSK_4H_SRB: Viability Assessment in the BioMAP Diversity Plus: 4H Assay (AID 2283027); settings: primary human endothelial cells (HUVEC);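 note: cells exposed to compound for 24 h before staining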;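 for AC50: curves fitted both ways versus DMSO so AC50 may be loss or gain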
In short: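 HUVEC, 24 h post-dose; 10% TCA fix, 0.1% SRB stain, A560 nm. Total protein = overt cytotoxicity, parallel to biomarker read. Bidirectional fit vs DMSO baseline.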

[12] = BSK_BE3C_SRB: Viability Assessment in the BioMAP Diversity Plus: BE3C Assay (AID 2283028); settings: primary human bronchial epithelial cells
In short: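 Human primary bronchial epithelial cells were exposed to test chemicals for 24 h. Total protein in parallel cultures was then measured by staining with 0.1% sulforhodamine B after 10% TCA fixation, with absorbance read at 560 nm. Activity was fitted bidirectionally against DMSO.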

[13] = read-out: Thrombomodulin, THBD (gene 7056); test: BSK_3C_Thrombomodulin: BioMAP Diversity Plus: 3C Assay for Thrombomodulin Biomarker Activity (AID 2283029); settings: primary human endothelial cells (HUVEC); actives raise or lower the signal
In short: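 HUVEC, 3C conditions; compound 24 h; thrombomodulin by ELISA; bidirectional curve fit vs DMSO baseline; parallel SRB total-protein staining for cytotoxicity.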

[14] = read-out: Urokinase-type plasminogen activator receptor (uPAR), PLAUR (gene 5329); test: BSK_4H_uPAR: BioMAP Diversity Plus: 4H Assay for Urokinase-type plasminogen activator receptor (uPAR) Biomarker Activity (AID 2283030); settings: primary human endothelial cells (HUVEC); actives raise or lower the signal
In short: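 Primary human umbilical vein endothelial cells were exposed to chemical for 24 h before cell-surface uPAR was quantified by ELISA. Activity was fitted bidirectionally against the DMSO negative control baseline.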

[15] = read-out: Vascular endothelial growth factor receptor 2 (Homo sapiens) (UniProt P35968); test: BSK_4H_VEGFRII: BioMAP Diversity Plus: 4H Assay for Vascular endothelial growth factor receptor 2 (VEGFR2) Biomarker Activity (AID 2283031); settings: primary human endothelial cells (HUVEC); actives raise or lower the signal;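 for AC50: cell-surface VEGFR2 protein level quantified by ELISA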
In short: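 Primary human umbilical vein endothelial cells in the BioMAP 4H system were dosed with test chemical, and 24 h later VEGFRII was measured by ELISA. Activity was fitted bidirectionally against DMSO as negative control and baseline.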

[16] = read-out: Human Leukocyte Antigen - DR isotype (HLADR), HLA-DRA (gene 3122); test: BSK_BE3C_HLADR: BioMAP Diversity Plus: BE3C Assay for Human Leukocyte Antigen - DR isotype (HLADR) Biomarker Activity (AID 2283032); settings: primary human bronchial epithelial cells; actives raise or lower the signal
In short: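 Primary human bronchial epithelial cells (BE3C); 24 h chemical exposure; HLA-DR by ELISA; bidirectional curve fit vs DMSO baseline.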

[17] = read-out: Vascular cell adhesion molecule 1 (VCAM1), VCAM1 (gene 7412); test: BSK_4H_VCAM1: BioMAP Diversity Plus: 4H Assay for Vascular cell adhesion molecule 1 (VCAM1) Biomarker Activity (AID 2283033); settings: primary human endothelial cells (HUVEC); actives raise or lower the signal
In short: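 HUVEC, 24 h post-dose; VCAM-1 by ELISA. Bidirectional curve fit vs DMSO baseline. Parallel SRB total-protein stain (0.1% SRB after 10% TCA fixation, 560 nm) for cytotoxicity.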

[18] = read-out: Interferon-gamma inducible Protein 10 (IP10), CXCL10 (gene 3627); test: BSK_BE3C_IP10: BioMAP Diversity Plus: BE3C Assay for Interferon-gamma inducible Protein 10 (IP10) Biomarker Activity (AID 2283034); settings: primary human bronchial epithelial cells; actives raise or lower the signal
In short: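 ELISA readout of IP-10 in BE3C system: primary human bronchial epithelial cells, 24 h post-dosing; bidirectional curve fit vs DMSO baseline.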

[19] = read-out: Monokine induced gamma interferon (MIG), CXCL9 (gene 4283); test: BSK_BE3C_MIG: BioMAP Diversity Plus: BE3C Assay for Monokine induced gamma interferon (MIG) Biomarker Activity (AID 2283035); settings: primary human bronchial epithelial cells; actives raise or lower the signal
In short: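 Dose cells (human primary bronchial epithelial), incubate 24 h, quantify MIG by ELISA, then fit concentration–response in both directions relative to DMSO control.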

[20] = read-out: Matrix Metallopeptidase 1 (MMP1), MMP1 (gene 4312); test: BSK_BE3C_MMP1: BioMAP Diversity Plus: BE3C Assay for Matrix Metallopeptidase 1 (MMP1) Biomarker Activity (AID 2283024); settings: primary human bronchial epithelial cells; actives raise or lower the signal
In short: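 ELISA read-out of MMP1 in human lung bronchial epithelial primary cultures, 24 h post-dose; bidirectional curve fit vs DMSO baseline, gain or loss of signal scored.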

Measured: AC50

human Vitamin D Receptor (VDR), VDR (gene 7421), sequence (P11473 whole entry, looked up, the tested form may be a part): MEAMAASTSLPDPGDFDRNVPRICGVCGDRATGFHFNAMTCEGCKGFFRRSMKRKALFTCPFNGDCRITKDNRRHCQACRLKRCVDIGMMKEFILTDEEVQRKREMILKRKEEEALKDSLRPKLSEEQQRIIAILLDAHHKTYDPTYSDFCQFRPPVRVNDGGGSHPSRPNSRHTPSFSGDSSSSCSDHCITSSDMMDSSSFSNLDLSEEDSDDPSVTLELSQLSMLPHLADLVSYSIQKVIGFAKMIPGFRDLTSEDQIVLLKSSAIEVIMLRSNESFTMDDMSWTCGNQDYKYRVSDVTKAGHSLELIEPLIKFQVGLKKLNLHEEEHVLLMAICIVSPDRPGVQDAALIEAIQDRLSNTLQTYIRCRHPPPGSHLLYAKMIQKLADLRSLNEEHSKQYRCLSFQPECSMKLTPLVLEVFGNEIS

O=c1[nH]c2ccc(S(=O)CCN3CCC(Cc4ccc(F)cc4)CC3)cc2o1 (stereo not given)
active: [3] 4.88 µM | [11] 3.97 µM | [14] 12.8 µM | [17] 15.3 µM
not listed: [20]
inactive: all other assays above

CC(C)c1cccc(C(C)C)c1N1C(=O)c2ccc(O)cc2C1=O
inactive: [2] | [6] | [7] | [20] | [12] | [13]
active: [1] 20 µM | [3] 4.76 µM | [4] 8.36 µM | [5] 4.86 µM | [8] 17.3 µM | [9] 5.57 µM | [11] 12.8 µM | [14] 14.6 µM | [15] 20 µM | [16] 14 µM | [18] 19.5 µM | [19] 26.3 µM

CN(C)c1ccc(Cc2ccc(N(C)C)cc2)cc1
active: [4] 31.8 µM | [5] 20 µM | [10] 32.8 µM | [16] 36.3 µM | [18] 28.8 µM
not listed: [17] | [20]
inactive: all other assays above

CC(O)CN(CCN(CC(C)O)CC(C)O)CC(C)O (stereo not given)
not listed: [10]
inactive: all other assays above

Fc1ccccc1[C@@H](F)COC1CCC(Nc2ncnc3[nH]ncc23)CC1 (stereo not given in full)
active: [2] 30.2 µM | [4] 15.4 µM | [5] 20 µM | [8] 27.6 µM | [9] 39 µM | [11] 30 µM | [14] 28.2 µM
not listed: [10] | [17]
inactive: all other assays above

O=c1n(CC2CO2)c(=O)n(CC2CO2)c(=O)n1CC1CO1 (stereo not given)
active: [2] 20 µM | [4] 21.5 µM | [5] 13.2 µM | [8] 17.5 µM | [9] 39 µM | [11] 15.1 µM | [16] 34.7 µM | [17] 23.4 µM
not listed: [10] | [20]
inactive: all other assays above

CCCCCCCCCCCCc1ccccc1
active: [4] 33.2 µM | [10] 31.5 µM
inactive: all other assays above
